This is an account of results in PubChem BioAssay.

Active and inactive are the calls of the source.

Assay [1] concerns Plasmodium falciparum Sir2 (PF13_0152, Sir2A). As to the kind of experiment: pfSir2 binders on small-molecule microarrays, primary screen, biochemical, small-molecule microarray, 635 nm fluorescence (AID 1098).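 Also: score merges spot fluorescence intensity with its signal-to-noise ratio.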 Particulars: small-molecule microarray binding, fluorescence 635 nm; higher = more signal.
A short description of assay [2]: small-molecule microarray binders of probe aDKK1, primary screen, biochemical, biotinylated probe, 635/667 nm fluorescence (AID 1099).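 Also: score merges 667nm spot fluorescence with signal to noise across triplicate slides.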 Particulars: higher = more signal.
A short description of assay [3]: small-molecule microarray binders of probe aCHRDL2, primary screen, biochemical, biotinylated probe, 635/667 nm fluorescence (AID 1100). As to conditions: higher = more signal.
Assay [4] in a line: splicing luciferase reporter signal modulators, primary screen, spliceosome inhibition project, cell-based, HEK293, splice +/- reporter (AID 1101).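 Also: HEK293 cells carrying a splicing-competent luciferase reporter gene; test concentration not given here.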 Particulars: luminescence, 24 h, higher = more signal, called active from +8 up or from −8 down. In general terms: Reporter assays use an easily measured gene product as a stand-in for the process of interest.
In assay [5] the target is Fibroblast growth factor 10 (Homo sapiens) (UniProt O15520). As to the kind of experiment: FGF10 binders on small-molecule microarrays, primary screen, biochemical, small-molecule microarray, 635 nm fluorescence (AID 1102). Particulars: FGF10 binding, fluorescence 635 nm, higher = more signal.
Sequence of Fibroblast growth factor 10 (Homo sapiens) (O15520 whole entry, looked up): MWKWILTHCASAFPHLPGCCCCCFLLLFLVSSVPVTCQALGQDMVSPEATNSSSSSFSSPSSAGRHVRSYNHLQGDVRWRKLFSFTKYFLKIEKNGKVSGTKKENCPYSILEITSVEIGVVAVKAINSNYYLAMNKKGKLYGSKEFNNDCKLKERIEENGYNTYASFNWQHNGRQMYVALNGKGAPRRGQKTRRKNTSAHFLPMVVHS
In assay [6] the test system is glycogen synthase kinase-3 (GSK3A per assay name; protocol says GSK3B). The assay can be described thus: GSK3 binders on small-molecule microarrays, primary screen, biochemical, small-molecule microarray, 635 nm fluorescence, GSK3A (AID 1103). Also: the record names both GSK3A and GSK3B. As to conditions: small-molecule microarray binding, fluorescence 635 nm; higher = more signal.
Assay [7] deals with Epidermal growth factor receptor (Homo sapiens) (UniProt P00533). The assay can be described thus: EGFR binders on small-molecule microarrays, primary screen, biochemical, small-molecule microarray, 635 nm fluorescence (AID 1104).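 Also: score merges 667 nm emission intensity with spot signal to noise over triplicate slides.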 As to conditions: EGFR binding, higher = more signal.
Sequence of Epidermal growth factor receptor (Homo sapiens) (P00533 whole entry, looked up): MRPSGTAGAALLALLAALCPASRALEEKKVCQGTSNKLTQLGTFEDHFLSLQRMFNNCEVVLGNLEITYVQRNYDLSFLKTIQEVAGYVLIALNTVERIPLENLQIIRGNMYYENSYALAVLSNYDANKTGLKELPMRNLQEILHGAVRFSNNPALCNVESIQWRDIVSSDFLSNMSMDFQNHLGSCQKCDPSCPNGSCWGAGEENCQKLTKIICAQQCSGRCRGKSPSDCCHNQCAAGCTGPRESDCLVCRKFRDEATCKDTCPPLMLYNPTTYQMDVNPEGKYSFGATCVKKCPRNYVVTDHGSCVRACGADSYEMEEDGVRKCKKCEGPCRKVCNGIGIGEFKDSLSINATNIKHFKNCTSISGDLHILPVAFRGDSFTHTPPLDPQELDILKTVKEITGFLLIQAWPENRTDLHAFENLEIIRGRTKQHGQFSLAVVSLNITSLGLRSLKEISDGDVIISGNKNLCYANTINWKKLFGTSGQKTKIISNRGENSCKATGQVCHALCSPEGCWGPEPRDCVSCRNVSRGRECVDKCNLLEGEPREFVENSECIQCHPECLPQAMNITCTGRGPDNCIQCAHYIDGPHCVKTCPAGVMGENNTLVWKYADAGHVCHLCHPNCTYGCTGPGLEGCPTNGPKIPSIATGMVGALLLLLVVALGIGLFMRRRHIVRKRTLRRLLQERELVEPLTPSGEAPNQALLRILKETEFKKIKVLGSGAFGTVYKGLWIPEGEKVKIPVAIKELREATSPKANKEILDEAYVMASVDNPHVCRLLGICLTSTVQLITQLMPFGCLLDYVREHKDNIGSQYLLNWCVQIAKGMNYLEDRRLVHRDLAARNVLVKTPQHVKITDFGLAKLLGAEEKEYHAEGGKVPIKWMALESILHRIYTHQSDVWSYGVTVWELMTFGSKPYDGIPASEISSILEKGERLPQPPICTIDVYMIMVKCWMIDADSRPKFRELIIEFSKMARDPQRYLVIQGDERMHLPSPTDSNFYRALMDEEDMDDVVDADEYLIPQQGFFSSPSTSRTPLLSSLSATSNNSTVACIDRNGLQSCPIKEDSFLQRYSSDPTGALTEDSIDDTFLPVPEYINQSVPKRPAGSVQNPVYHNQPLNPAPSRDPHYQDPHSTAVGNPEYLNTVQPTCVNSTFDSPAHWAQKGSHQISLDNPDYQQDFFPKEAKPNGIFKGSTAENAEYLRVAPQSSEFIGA
The target in assay [8] is Follistatin-related protein 3 (Homo sapiens) (UniProt O95633). As to the kind of experiment: FSTL3 binders on small-molecule microarrays, primary screen, biochemical, small-molecule microarray, 635 nm fluorescence (AID 1105).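 Also: score merges emission near 667 nm and signal to noise per printed spot across three slides.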 Particulars: FSTL3 binding, higher = more signal.
Sequence of Follistatin-related protein 3 (Homo sapiens) (O95633 whole entry, looked up): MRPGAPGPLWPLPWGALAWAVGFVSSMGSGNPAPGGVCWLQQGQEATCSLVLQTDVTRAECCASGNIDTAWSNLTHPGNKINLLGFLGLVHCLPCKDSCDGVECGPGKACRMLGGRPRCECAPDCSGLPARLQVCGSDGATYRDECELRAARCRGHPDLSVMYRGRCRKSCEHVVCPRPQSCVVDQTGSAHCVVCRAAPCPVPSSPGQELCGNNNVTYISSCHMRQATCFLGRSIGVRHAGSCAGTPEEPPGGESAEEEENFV
Assay [9] addresses Dickkopf-related protein 1 (Homo sapiens) (UniProt O94907). The assay can be described thus: DKK1 binders on small-molecule microarrays, primary screen, biochemical, small-molecule microarray, 635 nm fluorescence scan (AID 1106).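 Also: score merges emission near 667 nm with signal to noise over three replicate slides.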 As to conditions: DKK1 binding, higher = more signal.
Assay [10] deals with Inhibin beta A chain (activin A). As to the kind of experiment: INHBA (activin A) binders on microarrays, primary screen, biochemical, small-molecule microarray, 635 nm fluorescence scan (AID 1107).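 Also: mouse activin A protein probed at 4.33 µg/mL on printed slides; score merges bound-protein fluorescence near 667 nm with spot signal-to-noise.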 Particulars: small-molecule microarray binding, higher = more signal.
The subject of assay [11] is Human papillomavirus type 1a protein E7 (residues 44-93). The assay can be described thus: HPV1a E7 fragment binders on microarrays, primary screen, biochemical, small-molecule microarray, residues 44-93, 635 nm fluorescence (AID 1108).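 Also: E7 fragment applied at 1 µg/mL in TBST for 1 h at 4 C; score combines spot fluorescence with its signal to noise ratio.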 As to conditions: small-molecule microarray binding, fluorescence 635 nm; higher = more signal.
A short description of assay [12]: modulators of HCV replicon luciferase signal, primary screen, HCV replication inhibitor project, Huh7 cells, luciferase reporter (AID 1109).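 Also: huh7 hepatoma cells harbouring a luciferase neomycin HCV replicon reporter; luciferase luminescence as measure of HCV replicon replication; test concentration not given here.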 As to conditions: 48 h, higher = more signal. For orientation: In antiviral work, replicon cells carry a viral genome segment that copies itself.
Assay [13] deals with Left-right determination factor 2 (Homo sapiens) (UniProt O00292). As to the kind of experiment: LEFTY2 binders on small-molecule microarrays, primary screen, biochemical, small-molecule microarray, 635 nm fluorescence scan (AID 1110). As to conditions: LEFTY2 binding, higher = more signal.
Sequence of Left-right determination factor 2 (Homo sapiens) (O00292 whole entry, looked up): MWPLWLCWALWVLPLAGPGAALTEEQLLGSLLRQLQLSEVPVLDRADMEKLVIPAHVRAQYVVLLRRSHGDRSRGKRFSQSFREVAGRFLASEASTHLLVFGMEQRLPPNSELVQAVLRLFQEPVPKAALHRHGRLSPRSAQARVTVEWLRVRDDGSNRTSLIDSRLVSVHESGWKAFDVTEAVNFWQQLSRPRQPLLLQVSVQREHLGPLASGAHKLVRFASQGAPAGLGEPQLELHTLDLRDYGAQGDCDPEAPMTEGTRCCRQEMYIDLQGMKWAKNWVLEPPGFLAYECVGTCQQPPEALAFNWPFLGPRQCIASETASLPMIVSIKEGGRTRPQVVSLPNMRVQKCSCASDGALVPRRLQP
Assay [14] has as its target Calmodulin-1 (Homo sapiens) (UniProt P0DP23). The assay can be described thus: CALM1 binders on microarrays, EGTA buffer, profiling panel, biochemical, small-molecule microarray, Cy5-labelled CALM1 (AID 1111).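 Also: labelled calmodulin applied in Tris saline Tween buffer holding calcium plus EGTA and DTT.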 As to conditions: Cy5-CALM1 binding fluorescence, higher = more signal.
Assay [15] has the same target. The assay can be described thus: calcium-bound CALM1 binders on microarrays, profiling panel, artefact control for SMM control-protein annotation, biochemical, small-molecule microarray, Cy5-labelled CALM1, plus calcium (AID 1112).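 Also: score merges spot fluorescence with signal to noise from triplicate slides.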 As to conditions: Cy5-CALM1 binding fluorescence, higher = more signal.
Assay [16] in a line: small-molecule microarray binders of probe aWnt5a, primary screen, biochemical, biotinylated probe, 635/667 nm fluorescence (AID 1113).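 Also: score merges 667 nm fluorescence intensity with signal-to-noise per printed feature.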 Particulars: higher = more signal.
The nature of assay [17]: small-molecule microarray binders of probe aShh, primary screen, biochemical, biotinylated probe, 635/667 nm fluorescence (AID 1114).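 Also: probe is biotin-labelled aShh protein from a stem cell growth factor screen; measures binding of labelled protein to compounds printed on the slide; score merges feature fluorescence at 667 nm with signal-to-noise.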 Particulars: higher = more signal.
A short description of assay [18]: small-molecule microarray binders of probe aNog, primary screen, biochemical, biotinylated probe, 635/667 nm fluorescence (AID 1115).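 Also: probe is biotinylated aNog protein used at 0.15 µg/mL for 1 h at 4 C; z-score combines 667 nm fluorescence of each spot with its signal to noise.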 Particulars: higher = more signal.
Assay [19] deals with Torsin-1A-interacting protein 1 (Homo sapiens) (UniProt Q5JTV8). As to the kind of experiment: LAP1 binders from COS7 cell lysate, primary screen, small-molecule microarray, 635/667 nm fluorescence (AID 1116). As to conditions: COS7-hLAP1 lysate binding, 635 nm fluorescence, higher = more signal.
Sequence of Torsin-1A-interacting protein 1 (Homo sapiens) (Q5JTV8 whole entry, looked up): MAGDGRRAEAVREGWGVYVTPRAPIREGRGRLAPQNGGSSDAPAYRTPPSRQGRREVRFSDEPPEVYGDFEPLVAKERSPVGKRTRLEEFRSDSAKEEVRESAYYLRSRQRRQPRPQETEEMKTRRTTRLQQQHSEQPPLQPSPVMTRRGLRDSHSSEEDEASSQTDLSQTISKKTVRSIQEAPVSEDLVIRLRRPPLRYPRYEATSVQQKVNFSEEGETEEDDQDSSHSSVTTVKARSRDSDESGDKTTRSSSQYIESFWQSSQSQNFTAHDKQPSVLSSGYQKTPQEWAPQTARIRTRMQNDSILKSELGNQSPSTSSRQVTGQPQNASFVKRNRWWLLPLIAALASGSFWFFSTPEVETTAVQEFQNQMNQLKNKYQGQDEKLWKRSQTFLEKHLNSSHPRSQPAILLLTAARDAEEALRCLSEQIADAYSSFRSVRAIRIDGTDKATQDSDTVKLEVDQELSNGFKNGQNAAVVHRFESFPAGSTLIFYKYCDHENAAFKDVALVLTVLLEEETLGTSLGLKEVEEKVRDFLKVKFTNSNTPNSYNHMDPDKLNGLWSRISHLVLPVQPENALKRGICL
Assay [20] deals with Alpha-bungarotoxin (Bungarus multicinctus) (UniProt P60615). As to the kind of experiment: alpha-bungarotoxin binders on microarray, profiling panel, artefact control for SMM control protein annotation, biochemical, small-molecule microarray, Alexa647 label, 635/667 nm fluorescence (AID 1117). Particulars: alpha-BTX-A647 binding fluorescence, higher = more signal.
Sequence of Alpha-bungarotoxin (Bungarus multicinctus) (P60615 whole entry, looked up): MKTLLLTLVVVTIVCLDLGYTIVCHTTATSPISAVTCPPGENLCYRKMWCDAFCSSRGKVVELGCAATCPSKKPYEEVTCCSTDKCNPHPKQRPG

Sequence of Dickkopf-related protein 1 (Homo sapiens) (O94907 whole entry, looked up): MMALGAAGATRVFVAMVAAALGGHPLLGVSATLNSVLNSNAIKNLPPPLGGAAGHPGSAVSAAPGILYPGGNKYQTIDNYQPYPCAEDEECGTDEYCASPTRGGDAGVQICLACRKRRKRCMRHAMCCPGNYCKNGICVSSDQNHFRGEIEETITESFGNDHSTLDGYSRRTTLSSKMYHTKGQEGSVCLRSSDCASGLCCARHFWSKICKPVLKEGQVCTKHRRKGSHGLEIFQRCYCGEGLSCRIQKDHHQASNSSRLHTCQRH

Regarding `O=C(NCCN1CCOCC1)[C@@H]1c2ccccc2C(=O)N(Cc2ccc(OC(F)(F)F)cc2)[C@H]1c1ccc(CO)cc1`, the composite z-score in assay [1] was -0.0284; in [2], 0.0779; in [3], 1.18; in [5] it was -0.738; in [6] it was 0.0049; in assay [7], -0.611. Also, the composite z-score in assay [8] is 0.417; in [9], -1.14; in assay [10] it was -0.252; in [11] it was 1.25; in assay [13], -0.622; in assay [14] it was 0.749. The composite z-score in assay [15] is 0.337; in [16], -0.11; in assay [17] it was 0.0756; in [18], 0.99; in assay [19], 1.19; in assay [20], 0.0007. Moreover, the z-score in assay [4] is 0.709 (inactive); in [12] it was -1.29.

As to `O=C1C[C@@](C(=O)NCc2ccccc2)(c2ccc([N+](=O)[O-])cc2)[C@@H](c2ccc(CO)cc2)N1C1CCCCC1`, the composite z-score is 1.34 in [1]; -0.437 in assay [2]; 0.538 in [3]; 0.42 in assay [5]; 0.97 in assay [6]; 0.123 in [7]. Also, the composite z-score in assay [8] is 0.645; in assay [9] it was 0.0339; in assay [10], 0.953; in assay [11], 0.653; in assay [13], 0.399; in [14], -0.175. The composite z-score in assay [15] was -0.386; in [16], 0.0273; in assay [17] it was 0.0697; in assay [18], 0.786; in assay [19], 1.46; in [20] it was 1.72. The z-score in assay [4] is -1.97 (inactive); in assay [12] it was -1.24.

Turning to `Cc1ccc(S[C@]2(C(=O)NCCCN(C)C)CC(=O)N(Cc3ccccc3C(F)(F)F)[C@@H]2c2ccc(CO)cc2I)cc1`, the composite z-score in assay [1] was 1.18; in assay [2], -0.473; in [3] it was -0.464; in [5] it was -0.54; in assay [6], -0.605; in [7] it was -1.04. Also, the composite z-score is -0.402 in assay [8]; -1.25 in assay [9]; 0.812 in [10]; 0.545 in assay [11]; -1.17 in assay [13]; -0.252 in assay [14]. The composite z-score in [15] is 0.236; in assay [16] it was 0.264; in assay [17], -0.403; in assay [18], 1.27; in [19], 0.28; in assay [20], -0.0365. For the same molecule, the z-score is -0.425 (inactive) in [4] and -2.37 in assay [12].

`C=CCN1C(=O)[C@@]2(O[C@@H](CCn3cc([C@H](O)c4ccccc4)nn3)[C@H]([Si](C)(C)c3ccc(OC)cc3)[C@H]2C)c2cc(N3C(=O)c4cccc5cccc3c45)ccc21`: the composite z-score is 0.0764 in [1]; -0.236 in assay [2]; 0.401 in assay [3]; -0.859 in [5]; -1.37 in [6]; -1.04 in [7]. Further, the composite z-score in [8] was -1.06; in assay [9] it was -1.12; in [10] it was -0.893; in [11] it was -0.18; in assay [13], -0.898; in assay [14], 0.178. Besides, the composite z-score in [15] was 0.872; in assay [16], -0.178; in assay [17] it was -0.138; in [18] it was 0.205; in assay [19], -0.236; in [20], -0.0541. Also, the z-score is -0.447 (inactive) in [4] and -3.74 in [12].

`O=C1[C@H]2C=C(I)[C@H](C[C@@H]2OCCCCCCO)[C@@]12CO2`: the composite z-score in assay [1] was 0.525; in assay [2], -0.261; in [3] it was 0.191; in assay [5], 0.281; in assay [6] it was -0.454; in [7], 0.677. In addition, the composite z-score in [8] was 1.39; in assay [9], 1.15; in assay [10], 1.43; in assay [11] it was -1.14; in [13], 0.687; in [14], -1.08. In addition, the composite z-score in assay [15] is -1; in assay [16], -0.152; in assay [17], -0.0362; in assay [18], -0.422; in assay [19], -0.144; in assay [20], 0.621. The z-score in assay [4] was 0.0312 (inactive); in [12] it was -2.67.

`C=CCOC(=O)[C@@H]1[C@H]2C(=O)O[C@H](c3ccccc3)[C@H](c3ccccc3)N2[C@H](c2ccc(OCCOC(=O)[C@H]3C[C@H]4C(=O)N5CCC[C@H]5C(=O)N4[C@H]3c3cccc(OCCO)c3)cc2)[C@@]12C(=O)Nc1ccc(I)cc12`: the composite z-score in assay [1] is 1.56; in assay [2] it was -0.0777; in assay [3], 0.0879; in assay [5], 1.05; in [6] it was 1.24; in assay [7], 1.08. Moreover, the composite z-score in assay [8] is 1.42; in [9], 1.06; in assay [10], -0.0842; in assay [11], 0.195; in [13], 1.19; in assay [14], -0.0165. Besides, the composite z-score in assay [15] is 0.0231; in assay [16], -0.0566; in [17], 0.138; in [18], 0.373; in assay [19], 1.09; in assay [20] it was 0.659. In addition, the z-score in [4] was 0.388 (inactive); in assay [12] it was -0.898.

Take `CC(C)=C1C(=O)C(c2ccccc2)=C2CN3C(=O)N(CCc4ccccc4)C(=O)[C@]3(C)[C@H]21`: the composite z-score in assay [1] was 1.27; in [2], 0.915; in [3], 1.13; in [5] it was 0.139; in assay [6] it was -0.701; in assay [7], -0.276. The composite z-score in [8] was -0.0755; in assay [9] it was -0.538; in assay [10] it was 1.02; in [11] it was 0.186; in assay [13] it was -0.245; in [14], 1.16. Besides, the composite z-score in [15] is 0.0844; in assay [16] it was 0.0825; in [17] it was 0.748; in [18], 0.794; in assay [19], 0.149; in assay [20] it was 0.196. Besides, the z-score was 1.15 (inactive) in assay [4] and -0.44 in assay [12].
